PubChem BioAssay
Activity calls are given as the source filed them.

Key:
[1] = tested on: PRMT1 (protein arginine N-methyltransferase 1); experiment: small molecules binding arginine methyltransferase PRMT1 – biochemical, small-molecule microarray, 635 nm fluorescence, primary screen (AID 1088); conditions: higher = more signal;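 note: binding of Prmt1 protein to compounds spotted on small-molecule microarray slides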
[2] = growth effects on S. cerevisiae YJM789 – YJM789 clinical isolate, OD600, 24 h, basal, primary screen (AID 1089); conditions: higher = more signal, called active from +8 up or from −8 down;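 note: growth of clinical yeast isolate S. cerevisiae YJM 789 seeded 1000 cells per well; test concentration not given here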
[3] = S. pombe growth modifiers, basal conditions – strain 972, OD600, 24 h, no modulator, primary screen (AID 1090);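 note: basal condition with compound alone and no growth modifier present; test concentration not given here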; conditions: S. pombe 972 growth, higher = more signal, called active from +8 up or from −8 down
[4] = budding yeast growth modifiers under rapamycin – strain BY4716, OD600, 96 h, primary screen (AID 1091); note: test concentration not given here; conditions: S. cerevisiae BY4716 + rapamycin, higher = more signal, called active from +8 up or from −8 down
[5] = target: Torsin-1A-interacting protein 2 (Homo sapiens) (UniProt Q8NFQ8); experiment: small molecules binding lysate-expressed LULL1 – cell lysate, human LULL1 lysate, 635/667 nm fluorescence, primary screen (AID 1092); conditions: small-molecule microarray, hLULL1 lysate binding, 635 nm fluorescence; higher = more signal;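 note: probe is lysate of COS7 cells overexpressing human LULL1; score merges per-feature 667 nm fluorescence with signal-to-noise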
[6] = optical density change of DRC41 E. coli – strain DRC41, OD650, 24 h, E. coli filamentation project, primary screen (AID 1093);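 note: MC1000 strain lacking acrAB efflux and sulA so SOS filamentation is blocked; test concentration not given here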; conditions: E. coli DRC41 growth, higher = more signal, called active from +8 up or from −8 down
[7] = probe aLefty2 binding to arrayed compounds – biochemical, biotinylated probe, 635/667 nm fluorescence, primary screen (AID 1094); conditions: small-molecule microarray, higher = more signal;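 note: score merges spot fluorescence near 667 nm with spot signal-to-noise ratio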
[8] = tested on: Noggin (protein binding on small-molecule microarray); experiment: small molecules binding Noggin protein – biochemical, 635/667 nm fluorescence, primary screen (AID 1095); conditions: 635 nm fluorescence, higher = more signal;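 note: score merges 667 nm feature fluorescence with signal to noise over triplicate slides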
[9] = target: Neurogenic locus notch homolog protein 3 (Homo sapiens) (UniProt Q9UM47); experiment: small molecules binding NOTCH3 protein – biochemical, 635/667 nm fluorescence, primary screen (AID 1096); conditions: small-molecule microarray, 635 nm fluorescence, higher = more signal
[10] = probe aEGFR binding to arrayed compounds – biochemical, biotinylated probe, 635/667 nm fluorescence, primary screen (AID 1097); conditions: small-molecule microarray, higher = more signal;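 note: probe is a biotinylated anti-EGFR antibody binding compounds printed on slides; score combines fluorescence near 667 nm and signal to noise of each spot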
[11] = tested on: Plasmodium falciparum Sir2 (PF13_0152, Sir2A); experiment: Plasmodium falciparum Sir2A binding compounds – biochemical, small-molecule microarray, 635 nm fluorescence, primary screen (AID 1098); conditions: fluorescence 635 nm, higher = more signal;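 note: score merges spot fluorescence intensity with its signal-to-noise ratio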
[12] = probe aDKK1 binding to arrayed compounds – biochemical, biotinylated probe, 635/667 nm fluorescence, primary screen (AID 1099); conditions: small-molecule microarray, higher = more signal;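 note: score merges 667nm spot fluorescence with signal to noise across triplicate slides; reference of the scale not given here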
[13] = probe aCHRDL2 binding to arrayed compounds – biochemical, biotinylated probe, 635/667 nm fluorescence, primary screen (AID 1100); conditions: small-molecule microarray, higher = more signal
[14] = change in splice reporter luminescence, either direction, cell-based, HEK293, spliceosome inhibition project, primary screen (AID 1101); conditions: HEK293 splicing luciferase reporter, 24 h, higher = more signal, called active from +8 up or from −8 down;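 note: HEK293 cells carrying a splicing-competent luciferase reporter gene; test concentration not given here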
[15] = target: Fibroblast growth factor 10 (Homo sapiens) (UniProt O15520); experiment: compounds binding fibroblast growth factor 10 – biochemical, small-molecule microarray, 635 nm fluorescence, primary screen (AID 1102); conditions: FGF10 binding, fluorescence 635 nm, higher = more signal
[16] = tested on: glycogen synthase kinase-3 (GSK3A per assay name; protocol says GSK3B); experiment: compounds binding glycogen synthase kinase-3 – biochemical, small-molecule microarray, 635 nm fluorescence, GSK3A, primary screen (AID 1103); conditions: fluorescence 635 nm, higher = more signal; note: the record names both GSK3A and GSK3B
[17] = target: Epidermal growth factor receptor (Homo sapiens) (UniProt P00533); experiment: compounds binding epidermal growth factor receptor – biochemical, small-molecule microarray, 635 nm fluorescence, primary screen (AID 1104); conditions: EGFR binding, higher = more signal;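 note: score merges 667 nm emission intensity with spot signal to noise over triplicate slides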
[18] = target: Follistatin-related protein 3 (Homo sapiens) (UniProt O95633); experiment: compounds binding follistatin-related protein 3 – biochemical, small-molecule microarray, 635 nm fluorescence, primary screen (AID 1105); conditions: FSTL3 binding, higher = more signal;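 note: score merges emission near 667 nm and signal to noise per printed spot across three slides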
[19] = target: Dickkopf-related protein 1 (Homo sapiens) (UniProt O94907); experiment: small molecules binding DKK1 protein – biochemical, small-molecule microarray, 635 nm fluorescence scan, primary screen (AID 1106); conditions: higher = more signal;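 note: score merges emission near 667 nm with signal to noise over three replicate slides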
[20] = tested on: Inhibin beta A chain (activin A); experiment: small molecules binding activin A – biochemical, small-molecule microarray, 635 nm fluorescence scan, primary screen (AID 1107); conditions: INHBA, higher = more signal;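 note: mouse activin A protein probed at 4.33 µg/mL on printed slides; score merges bound-protein fluorescence near 667 nm with spot signal-to-noise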

Chain of Neurogenic locus notch homolog protein 3 (Homo sapiens) (Q9UM47 whole entry, looked up): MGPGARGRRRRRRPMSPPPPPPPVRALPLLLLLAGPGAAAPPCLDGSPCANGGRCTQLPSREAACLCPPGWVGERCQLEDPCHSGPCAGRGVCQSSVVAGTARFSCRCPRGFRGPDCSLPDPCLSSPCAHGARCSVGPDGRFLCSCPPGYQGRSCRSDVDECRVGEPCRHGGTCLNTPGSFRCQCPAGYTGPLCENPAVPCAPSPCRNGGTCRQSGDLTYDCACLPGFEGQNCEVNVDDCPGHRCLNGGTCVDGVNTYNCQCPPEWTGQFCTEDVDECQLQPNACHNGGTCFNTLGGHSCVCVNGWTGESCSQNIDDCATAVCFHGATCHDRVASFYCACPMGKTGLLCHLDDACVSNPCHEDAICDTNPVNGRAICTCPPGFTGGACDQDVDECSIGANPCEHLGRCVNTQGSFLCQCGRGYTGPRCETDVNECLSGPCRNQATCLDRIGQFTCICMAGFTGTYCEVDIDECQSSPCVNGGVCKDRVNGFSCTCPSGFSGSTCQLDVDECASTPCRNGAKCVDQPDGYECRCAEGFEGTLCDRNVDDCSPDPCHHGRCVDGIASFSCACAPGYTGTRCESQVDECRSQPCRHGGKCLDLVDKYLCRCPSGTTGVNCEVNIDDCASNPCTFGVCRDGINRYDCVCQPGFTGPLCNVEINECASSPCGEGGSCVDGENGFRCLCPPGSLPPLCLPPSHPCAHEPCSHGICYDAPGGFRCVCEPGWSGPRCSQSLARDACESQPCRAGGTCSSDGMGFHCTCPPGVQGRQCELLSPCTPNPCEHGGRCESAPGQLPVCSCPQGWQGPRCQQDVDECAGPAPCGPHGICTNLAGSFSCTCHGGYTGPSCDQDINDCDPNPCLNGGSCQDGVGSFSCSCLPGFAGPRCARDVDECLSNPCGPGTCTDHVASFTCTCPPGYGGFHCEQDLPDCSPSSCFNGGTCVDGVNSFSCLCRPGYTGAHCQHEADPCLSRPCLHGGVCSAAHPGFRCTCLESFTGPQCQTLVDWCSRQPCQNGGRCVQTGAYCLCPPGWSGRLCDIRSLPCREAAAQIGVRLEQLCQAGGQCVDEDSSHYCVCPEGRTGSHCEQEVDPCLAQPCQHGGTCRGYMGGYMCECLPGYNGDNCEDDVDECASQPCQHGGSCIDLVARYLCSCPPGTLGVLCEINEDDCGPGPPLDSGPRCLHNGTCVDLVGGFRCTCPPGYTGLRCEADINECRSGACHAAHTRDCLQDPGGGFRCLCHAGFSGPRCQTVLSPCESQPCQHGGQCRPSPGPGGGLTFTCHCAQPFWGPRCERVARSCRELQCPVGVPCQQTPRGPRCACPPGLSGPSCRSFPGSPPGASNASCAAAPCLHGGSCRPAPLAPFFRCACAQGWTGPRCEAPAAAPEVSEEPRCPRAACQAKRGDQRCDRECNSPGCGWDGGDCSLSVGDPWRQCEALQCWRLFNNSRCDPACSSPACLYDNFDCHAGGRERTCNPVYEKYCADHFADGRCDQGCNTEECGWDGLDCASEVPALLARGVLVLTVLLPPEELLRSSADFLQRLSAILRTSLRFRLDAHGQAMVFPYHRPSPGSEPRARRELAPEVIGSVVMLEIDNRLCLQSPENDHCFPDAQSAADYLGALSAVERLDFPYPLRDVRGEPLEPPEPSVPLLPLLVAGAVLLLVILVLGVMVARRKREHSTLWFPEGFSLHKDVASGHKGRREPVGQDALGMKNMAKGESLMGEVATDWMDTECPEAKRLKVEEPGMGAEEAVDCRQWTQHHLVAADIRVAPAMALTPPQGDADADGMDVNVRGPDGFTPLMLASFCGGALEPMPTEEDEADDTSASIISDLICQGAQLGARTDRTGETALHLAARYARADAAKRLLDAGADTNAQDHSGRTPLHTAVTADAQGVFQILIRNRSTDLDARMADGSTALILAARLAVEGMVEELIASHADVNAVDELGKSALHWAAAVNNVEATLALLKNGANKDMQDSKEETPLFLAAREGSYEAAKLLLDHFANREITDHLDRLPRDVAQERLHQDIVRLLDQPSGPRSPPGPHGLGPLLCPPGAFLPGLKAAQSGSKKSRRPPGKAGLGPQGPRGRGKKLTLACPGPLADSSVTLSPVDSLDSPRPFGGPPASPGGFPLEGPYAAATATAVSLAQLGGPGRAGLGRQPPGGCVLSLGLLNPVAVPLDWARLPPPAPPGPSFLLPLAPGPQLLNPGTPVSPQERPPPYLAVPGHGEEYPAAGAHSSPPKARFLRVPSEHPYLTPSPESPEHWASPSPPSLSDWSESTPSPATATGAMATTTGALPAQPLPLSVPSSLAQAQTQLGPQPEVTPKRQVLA
Chain of Torsin-1A-interacting protein 2 (Homo sapiens) (Q8NFQ8 whole entry, looked up): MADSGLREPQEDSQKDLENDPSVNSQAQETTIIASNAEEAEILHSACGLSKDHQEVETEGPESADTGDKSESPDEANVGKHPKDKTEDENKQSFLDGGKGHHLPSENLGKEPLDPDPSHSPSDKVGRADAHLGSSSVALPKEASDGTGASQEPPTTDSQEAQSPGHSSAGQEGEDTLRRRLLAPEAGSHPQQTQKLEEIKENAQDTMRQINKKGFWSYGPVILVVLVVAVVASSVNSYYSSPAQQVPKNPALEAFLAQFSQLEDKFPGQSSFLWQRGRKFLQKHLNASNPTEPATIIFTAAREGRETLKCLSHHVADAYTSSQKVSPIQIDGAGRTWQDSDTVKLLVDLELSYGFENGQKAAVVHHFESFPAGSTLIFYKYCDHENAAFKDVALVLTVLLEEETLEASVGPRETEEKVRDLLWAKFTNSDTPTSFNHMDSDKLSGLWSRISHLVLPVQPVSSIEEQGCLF
Chain of Dickkopf-related protein 1 (Homo sapiens) (O94907 whole entry, looked up): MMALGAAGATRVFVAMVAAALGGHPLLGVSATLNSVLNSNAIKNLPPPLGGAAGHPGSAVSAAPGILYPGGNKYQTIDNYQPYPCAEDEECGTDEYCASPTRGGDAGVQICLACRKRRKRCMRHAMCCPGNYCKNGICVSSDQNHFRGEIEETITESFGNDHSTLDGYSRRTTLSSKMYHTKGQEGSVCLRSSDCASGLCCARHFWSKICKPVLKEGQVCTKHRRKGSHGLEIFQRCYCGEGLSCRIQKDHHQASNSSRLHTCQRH
Chain of Epidermal growth factor receptor (Homo sapiens) (P00533 whole entry, looked up): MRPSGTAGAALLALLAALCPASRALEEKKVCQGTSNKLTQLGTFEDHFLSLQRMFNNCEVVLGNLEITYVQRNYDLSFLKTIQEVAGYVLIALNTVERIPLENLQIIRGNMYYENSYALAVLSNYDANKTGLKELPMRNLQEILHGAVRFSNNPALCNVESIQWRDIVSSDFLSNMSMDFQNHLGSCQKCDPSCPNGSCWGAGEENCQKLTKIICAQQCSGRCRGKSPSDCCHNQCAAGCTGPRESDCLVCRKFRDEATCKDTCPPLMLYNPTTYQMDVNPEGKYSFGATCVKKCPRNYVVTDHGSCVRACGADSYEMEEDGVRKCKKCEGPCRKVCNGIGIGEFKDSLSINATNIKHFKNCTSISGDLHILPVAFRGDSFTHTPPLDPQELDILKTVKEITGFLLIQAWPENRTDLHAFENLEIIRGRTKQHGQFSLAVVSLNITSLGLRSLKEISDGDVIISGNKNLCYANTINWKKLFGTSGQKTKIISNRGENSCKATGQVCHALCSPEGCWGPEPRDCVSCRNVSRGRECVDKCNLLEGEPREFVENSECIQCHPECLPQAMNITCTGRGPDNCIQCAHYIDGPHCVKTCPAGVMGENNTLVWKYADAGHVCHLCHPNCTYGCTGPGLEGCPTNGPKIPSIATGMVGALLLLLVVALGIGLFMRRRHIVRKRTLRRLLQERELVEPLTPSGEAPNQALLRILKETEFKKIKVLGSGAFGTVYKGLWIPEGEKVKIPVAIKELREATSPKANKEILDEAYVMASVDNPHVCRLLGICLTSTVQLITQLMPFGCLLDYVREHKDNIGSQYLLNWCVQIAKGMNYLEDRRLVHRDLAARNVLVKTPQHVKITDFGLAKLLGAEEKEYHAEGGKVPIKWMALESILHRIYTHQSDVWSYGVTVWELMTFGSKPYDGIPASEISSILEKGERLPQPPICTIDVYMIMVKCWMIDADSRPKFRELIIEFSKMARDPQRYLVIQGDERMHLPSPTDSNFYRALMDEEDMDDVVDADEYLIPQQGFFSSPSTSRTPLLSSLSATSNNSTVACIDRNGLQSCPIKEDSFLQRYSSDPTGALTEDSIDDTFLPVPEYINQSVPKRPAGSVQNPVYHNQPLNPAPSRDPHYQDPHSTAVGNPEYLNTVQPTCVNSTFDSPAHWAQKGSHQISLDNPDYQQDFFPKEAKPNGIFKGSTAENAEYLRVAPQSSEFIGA
Chain of Follistatin-related protein 3 (Homo sapiens) (O95633 whole entry, looked up): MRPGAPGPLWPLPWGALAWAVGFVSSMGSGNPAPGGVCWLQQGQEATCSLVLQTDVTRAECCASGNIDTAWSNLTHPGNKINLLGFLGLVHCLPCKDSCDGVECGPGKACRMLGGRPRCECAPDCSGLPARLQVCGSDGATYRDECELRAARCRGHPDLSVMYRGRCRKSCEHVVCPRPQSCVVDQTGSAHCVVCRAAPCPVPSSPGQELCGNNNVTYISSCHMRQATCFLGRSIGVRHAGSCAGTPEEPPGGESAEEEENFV
Chain of Fibroblast growth factor 10 (Homo sapiens) (O15520 whole entry, looked up): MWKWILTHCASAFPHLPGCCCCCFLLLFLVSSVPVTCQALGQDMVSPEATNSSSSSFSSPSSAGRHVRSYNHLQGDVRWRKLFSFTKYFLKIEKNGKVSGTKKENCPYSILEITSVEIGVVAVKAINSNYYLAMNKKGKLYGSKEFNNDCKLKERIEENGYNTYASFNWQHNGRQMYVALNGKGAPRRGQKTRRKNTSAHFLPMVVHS

SMILES | composite z-score [1] | z-score [2] | z-score [3] | z-score [4] | composite z-score [5] | z-score [6] | composite z-score [7] | composite z-score [8] | composite z-score [9] | composite z-score [10] | composite z-score [11] | composite z-score [12] | composite z-score [13] | z-score [14] | composite z-score [15] | composite z-score [16] | composite z-score [17] | composite z-score [18] | composite z-score [19] | composite z-score [20]
CN(C)CCCCCCNC(=O)[C@@H]1C[C@@H]2C(=O)NCC(=O)N2[C@@H]1c1ccc(O)cc1 | 1.53 | -1.2 (inactive) | -0.639 (inactive) | -0.296 (inactive) | 2.72 | -0.427 (inactive) | -0.16 | 1.47 | 1.04 | -0.0304 | 1.25 | -0.0528 | -0.29 | -0.326 (inactive) | 1.4 | 1.36 | 0.59 | 1.46 | 1.19 | 0.678
C=CCNC(=O)[C@@H]1[C@H]2C(=O)O[C@H](c3ccccc3)[C@H](c3ccccc3)N2[C@H](c2ccc(O)cc2)[C@@]12C(=O)Nc1ccc(C#CCCO)cc12 | -0.36 | -0.328 (inactive) | -0.397 (inactive) | -0.301 (inactive) | 2.17 | 2.31 (inactive) | -0.259 | -1.2 | -0.261 | -0.261 | 1.84 | -0.25 | 0.216 | -0.831 (inactive) | -0.861 | -1.07 | -0.949 | -0.459 | 0.0119 | -0.348
COC(=O)[C@]1(Cc2ccccc2N=[N+]=[N-])N=C(c2ccc(OCCCO)cc2)O[C@@H]1c1ccccc1 | 0.867 | 0.537 (inactive) | -1.28 (inactive) | 21.8 (active) | 2.21 | 1.06 (inactive) | 0.23 | -0.4 | -0.361 | -0.136 | 1.12 | 0.974 | 1.12 | 9.3 (active) | -0.261 | 0.196 | -0.355 | -0.105 | -0.932 | 0.897
CC(C)CCC[C@@H](C)[C@H]1CC[C@@]2(C)C3=C(CC[C@]12C)[C@@]1(C)CC[C@H](OC(=O)C(C)(C)C)C(C)(C)C1CC3 (stereo not given in full) | 0.475 | -3.55 (inactive) | -2.59 (inactive) | -2.18 (inactive) | 0.0236 | 0.768 (inactive) | -0.212 | 0.57 | 0.571 | -0.0549 | -0.0682 | -0.291 | -0.636 | -2.09 (inactive) | 0.897 | 0.465 | 0.837 | 0.619 | 0.683 | -0.312
O=C(CS)NCCCCCNC(=O)[C@@H]1C[C@@H]2C(=O)N3CCC[C@H]3C(=O)N2[C@@H]1c1ccc(O)cc1 | 1.09 | -0.0524 (inactive) | -0.207 (inactive) | 0.0036 (inactive) | 2.81 | 0.0681 (inactive) | -0.0279 | -0.0286 | 0.164 | -0.118 | 0.847 | 0.233 | 0.61 | 0.466 (inactive) | 0.598 | 1.14 | 0.128 | 0.0144 | 0.219 | 0.0603
CCCCC=C[C@@H](NC(=O)CCc1ccccc1)c1ccccc1 | 0.887 | 0.174 (inactive) | -1.52 (inactive) | 2.19 (inactive) | 1.43 | -1.52 (inactive) | 0.138 | 0.0567 | 1.12 | 0.0184 | 0.956 | 0.401 | -0.0262 | 11.9 (active) | 0.919 | 0.869 | 0.51 | 0.188 | 0.248 | 0.724
C=CC[C@]1(C(=O)N(C)C)N=C(c2ccc(OCCCO)cc2)O[C@H]1c1ccccc1 | 1.43 | -1.76 (inactive) | -3.16 (inactive) | -0.979 (inactive) | 3.59 | 0.896 (inactive) | 0.0158 | 0.364 | 1.14 | -0.0512 | 1.05 | 0.135 | 0.953 | -1.04 (inactive) | 1.21 | 0.254 | -0.489 | 0.479 | -0.228 | 0.832
COC(=O)C(CC#Cc1ccc2c(c1)[C@]1(C(=O)N2)[C@H](c2ccc(O)cc2)N2[C@H](c3ccccc3)[C@H](c3ccccc3)OC(=O)[C@H]2[C@@H]1C(=O)O)C(=O)OC | 0.439 | 1.22 (inactive) | -0.489 (inactive) | -0.922 (inactive) | 2.96 | -1.28 (inactive) | -0.166 | 0.307 | 0.64 | -0.0152 | 1.26 | -0.114 | 0.374 | -0.226 (inactive) | 0.159 | -0.375 | -0.297 | 0.528 | -0.217 | 0.201
CCCC=C(CCC)[C@@H](NS(=O)(=O)c1ccccc1)c1ccc(C(F)(F)F)cc1 | 1.39 | 0.3 (inactive) | 1.39 (inactive) | 12.1 (active) | 3.47 | -0.644 (inactive) | 0.413 | 0.554 | 1.08 | 0.132 | 0.98 | 0.965 | 0.224 | -3.31 (inactive) | 0.867 | 1.32 | 0.216 | 0.89 | -0.0595 | -0.0447
COCCOC(=O)N1C(=O)[C@@]2(c3cc(C#CCC(C(=O)OC)C(=O)OC)ccc31)[C@H](c1ccc(OCCO)cc1)N1[C@H](c3ccccc3)[C@H](c3ccccc3)OC(=O)[C@H]1[C@@H]2C(N)=O | 1.51 | 1.47 (inactive) | 0.561 (inactive) | 4.48 (inactive) | 3.22 | 0.237 (inactive) | 0.011 | 0.543 | 1.13 | -0.0238 | 1.46 | 0.0751 | 0.443 | -1.6 (inactive) | 1.1 | 1.24 | 0.603 | 1.26 | 0.57 | 0.324
